Assay results taken from PubChem BioAssay.
The source made the active and inactive calls. Unless noted, the rule behind the calls is not given here.

Key:
[1] = test system: Wnt5a (protein binding on small-molecule microarray); test: Wnt5a binders on small-molecule microarray, primary screen, biophysical, 635/667 nm fluorescence (AID 1142); conditions: 635 nm fluorescence, higher = more signal;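 note: fluorescence read at 667 nm with signal to noise per printed feature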
[2] = cell viability in Huh7 cells, primary screen, cytotoxicity control for HCV replication inhibitor project, CellTiter-Glo luminescence, basal, 48 h (AID 1143); conditions: Huh7 HCV replicon, higher = more signal, called active from +8 up or from −8 down;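 note: Huh7 hepatoma cells carrying a hepatitis C replication reporter with no stimulus; test concentration not given here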
[3] = P. aeruginosa biofilm formation inhibitors, primary screen, PAO1 strain, BacTiter-Glo luminescence, LB-PBS (AID 1144); conditions: 12 h, higher = more signal
[4] = CREB reporter modulators without forskolin, primary screen, cell-based, PC12, CRE-LacZ reporter, unstimulated (AID 1145); conditions: no forskolin, luminescence, 4.5 h, higher = more signal, called active from +8 up or from −8 down
[5] = CREB reporter modulators under forskolin, primary screen, cell-based, PC12, CRE-LacZ reporter, forskolin-stimulated (AID 1146); conditions: luminescence, 4.5 h, higher = more signal, called active from +8 up or from −8 down;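 note: PC12 cells with 6xCRE LacZ reporter stimulated by forskolin 10 µM; beta-galactosidase reporter signal reflecting CREB driven transcription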
[6] = biological target: Streptavidin (Streptomyces avidinii) (UniProt P22629); test: streptavidin binders on small-molecule microarray, primary screen, artefact control for SMM compound annotation, biophysical, 635/667 nm fluorescence (AID 1147); conditions: streptavidin binding, higher = more signal;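 note: signal reflects streptavidin binding to arrayed compounds as a control protein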
Chain of Streptavidin (Streptomyces avidinii) (P22629 whole entry, looked up): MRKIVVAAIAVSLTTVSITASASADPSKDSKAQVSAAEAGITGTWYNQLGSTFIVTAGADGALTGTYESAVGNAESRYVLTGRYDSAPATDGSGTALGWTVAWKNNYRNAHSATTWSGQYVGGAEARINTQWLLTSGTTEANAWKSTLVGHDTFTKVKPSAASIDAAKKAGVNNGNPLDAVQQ

[7] = small-molecule binders of probe aInhba, primary screen, biochemical, small-molecule microarray, 635/667 nm fluorescence (AID 1148); conditions: higher = more signal;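 note: score merges 667nm spot fluorescence with signal-to-noise for antibody binding to printed compounds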
Torsin-1A (Homo sapiens) [8] = biological target: Torsin-1A (Homo sapiens) (UniProt O14656); test: torsin A binders from cell lysate, primary screen, small-molecule microarray, wild-type, 635/667 nm (AID 1149); conditions: COS7 hTOR1A-WT lysate, 635 nm fluorescence, higher = more signal
Chain of Torsin-1A (Homo sapiens) (O14656 whole entry, looked up): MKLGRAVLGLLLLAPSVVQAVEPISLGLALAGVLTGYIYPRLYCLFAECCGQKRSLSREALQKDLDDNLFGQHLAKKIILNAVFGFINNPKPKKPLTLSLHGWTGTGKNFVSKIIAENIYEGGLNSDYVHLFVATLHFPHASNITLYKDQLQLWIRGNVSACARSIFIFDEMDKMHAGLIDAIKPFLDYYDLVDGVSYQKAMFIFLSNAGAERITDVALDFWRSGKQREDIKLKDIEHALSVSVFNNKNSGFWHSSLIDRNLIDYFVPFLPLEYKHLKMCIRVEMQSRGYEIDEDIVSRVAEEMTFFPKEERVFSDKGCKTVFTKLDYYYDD

Torsin-1A (Homo sapiens) [9] = biological target: Torsin-1A (Homo sapiens) (UniProt O14656); test: small-molecule binders of mutant TOR1A in lysate, primary screen, cell lysate, small-molecule microarray, COS7 lysate, 635/667 nm fluorescence (AID 1150); conditions: COS7 hTOR1A mutant lysate, 635 nm fluorescence, higher = more signal;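 note: score pools 667 nm emission and signal to noise measuring lysate protein binding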
[10] = test system: Sonic hedgehog protein (Shh); test: small-molecule binders of Shh protein, primary screen, biochemical, small-molecule microarray, 635/667 nm fluorescence (AID 1151); conditions: small-molecule microarray binding, 635 nm fluorescence; higher = more signal;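 note: Shh protein binding to compounds spotted on small-molecule microarray slides; score combines spot fluorescence intensity with signal-to-noise across triplicate slides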
[11] = E. coli DRC41 culture turbidity changes, primary screen, E. coli filamentation inducer project, strain DRC41, OD650, 48 h (AID 1152);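 note: E. coli MC1000 strain DRC41 lacking acrAB efflux pump and sulA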; conditions: E. coli DRC41 (acrAB sulA), higher = more signal, called active from +8 up or from −8 down
[12] = small-molecule binders of probe aLefty1, primary screen, biochemical, small-molecule microarray, 635/667 nm fluorescence (AID 1153); conditions: higher = more signal;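 note: score merges spot fluorescence with signal-to-noise ratio from the scanned slide images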
[13] = PSAC antagonists in infected red cells, primary screen, cell-based, P. falciparum Indochina, OD700, 1 h (AID 1154); conditions: P. falciparum Indochina infected RBC osmotic lysis, higher = more signal, called active from +8 up or from −8 down
[14] = PSAC antagonists in infected red cells, primary screen, cell-based, P. falciparum Indochina, OD700, 2 h (AID 1155);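 note: lysis reports solute entry through the parasite surface anion channel PSAC; channel blockers reduce lysis of infected cells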; conditions: P. falciparum Indochina infected erythrocytes, osmotic lysis OD700; higher = more signal, called active from +8 up or from −8 down
[15] = osmotic lysis modulators in infected erythrocytes, primary screen, PSAC antagonist project, cell-based, P. falciparum Indochina, OD700, 3 h (AID 1156); conditions: higher = more signal, called active from +8 up or from −8 down
[16] = PSAC antagonists in infected red cells, primary screen, cell-based, P. falciparum Indochina, OD700, 18 h (AID 1157); conditions: P. falciparum Indochina infected erythrocytes, osmotic lysis OD700, 18 h; higher = more signal, called active from +8 up or from −8 down
[17] = modulators of S6 phosphorylation in cells, primary screen, cell-based, A549, cytoblot, luminescence, serum-stimulated (AID 1158); conditions: A549 phospho-S6 cytoblot, 5 h, higher = more signal;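 note: serum-stimulated A549 lung adenocarcinoma cells; signal is phosphorylated S6 detected by cytoblot immunostaining with HRP secondary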
[18] = biological target: NADPH oxidase 2 (Homo sapiens) (UniProt P04839); test: NOX2-dependent H2O2 signal modulators, primary screen, NOX inhibitor project, cell-based, HEK293-NOX2, PMA-stimulated, Amplex Red fluorescence (AID 1159); conditions: 45 min, higher = more signal, called active from +8 up or from −8 down; note: test concentration not given here
Chain of NADPH oxidase 2 (Homo sapiens) (P04839 whole entry, looked up): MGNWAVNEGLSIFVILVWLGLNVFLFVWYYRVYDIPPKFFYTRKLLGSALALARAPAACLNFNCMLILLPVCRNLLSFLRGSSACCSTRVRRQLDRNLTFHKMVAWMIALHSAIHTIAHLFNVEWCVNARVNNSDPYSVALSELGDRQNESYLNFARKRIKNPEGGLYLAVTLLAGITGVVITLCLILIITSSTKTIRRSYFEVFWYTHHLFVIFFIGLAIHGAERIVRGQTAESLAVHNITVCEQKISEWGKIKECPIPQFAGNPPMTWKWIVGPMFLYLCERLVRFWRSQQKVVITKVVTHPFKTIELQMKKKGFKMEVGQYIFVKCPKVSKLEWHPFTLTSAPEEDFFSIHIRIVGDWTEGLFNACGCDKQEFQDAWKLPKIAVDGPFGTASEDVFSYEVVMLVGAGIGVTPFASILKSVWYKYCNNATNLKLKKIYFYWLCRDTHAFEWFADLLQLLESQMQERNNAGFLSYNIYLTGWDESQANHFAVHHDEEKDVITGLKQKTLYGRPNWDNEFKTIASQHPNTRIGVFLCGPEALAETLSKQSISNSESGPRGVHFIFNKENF

[19] = biological target: NADPH oxidase 4 (Homo sapiens) (UniProt Q9NPH5); test: NOX4-dependent H2O2 signal modulators, primary screen, NOX inhibitor project, cell-based, HEK293-NOX4, tetracycline-induced, Amplex Red fluorescence (AID 1160); conditions: 45 min, higher = more signal, called active from +8 up or from −8 down
Chain of NADPH oxidase 4 (Homo sapiens) (Q9NPH5 whole entry, looked up): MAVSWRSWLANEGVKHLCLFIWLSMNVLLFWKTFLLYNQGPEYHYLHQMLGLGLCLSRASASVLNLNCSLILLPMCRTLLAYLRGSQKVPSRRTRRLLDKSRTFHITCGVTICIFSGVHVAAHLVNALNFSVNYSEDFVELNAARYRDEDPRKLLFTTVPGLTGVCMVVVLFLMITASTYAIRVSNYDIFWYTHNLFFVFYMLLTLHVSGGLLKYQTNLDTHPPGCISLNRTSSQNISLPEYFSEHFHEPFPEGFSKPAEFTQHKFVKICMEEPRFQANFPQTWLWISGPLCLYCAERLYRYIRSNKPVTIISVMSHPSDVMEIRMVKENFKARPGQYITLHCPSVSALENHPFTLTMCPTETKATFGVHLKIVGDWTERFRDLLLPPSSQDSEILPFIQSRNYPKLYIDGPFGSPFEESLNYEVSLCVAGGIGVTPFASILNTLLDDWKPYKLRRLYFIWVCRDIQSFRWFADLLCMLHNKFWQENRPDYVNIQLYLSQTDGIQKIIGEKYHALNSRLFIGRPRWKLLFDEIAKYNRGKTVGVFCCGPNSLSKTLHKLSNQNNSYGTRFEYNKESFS

[20] = biological target: NADPH oxidase 5 (Homo sapiens) (UniProt Q96PH1); test: NOX5-dependent H2O2 signal modulators, primary screen, NOX inhibitor project, cell-based, HEK293-NOX5, Amplex Red fluorescence (AID 1161); conditions: HEK293-NOX5, ionomycin, 45 min, higher = more signal
Chain of NADPH oxidase 5 (Homo sapiens) (Q96PH1 whole entry, looked up): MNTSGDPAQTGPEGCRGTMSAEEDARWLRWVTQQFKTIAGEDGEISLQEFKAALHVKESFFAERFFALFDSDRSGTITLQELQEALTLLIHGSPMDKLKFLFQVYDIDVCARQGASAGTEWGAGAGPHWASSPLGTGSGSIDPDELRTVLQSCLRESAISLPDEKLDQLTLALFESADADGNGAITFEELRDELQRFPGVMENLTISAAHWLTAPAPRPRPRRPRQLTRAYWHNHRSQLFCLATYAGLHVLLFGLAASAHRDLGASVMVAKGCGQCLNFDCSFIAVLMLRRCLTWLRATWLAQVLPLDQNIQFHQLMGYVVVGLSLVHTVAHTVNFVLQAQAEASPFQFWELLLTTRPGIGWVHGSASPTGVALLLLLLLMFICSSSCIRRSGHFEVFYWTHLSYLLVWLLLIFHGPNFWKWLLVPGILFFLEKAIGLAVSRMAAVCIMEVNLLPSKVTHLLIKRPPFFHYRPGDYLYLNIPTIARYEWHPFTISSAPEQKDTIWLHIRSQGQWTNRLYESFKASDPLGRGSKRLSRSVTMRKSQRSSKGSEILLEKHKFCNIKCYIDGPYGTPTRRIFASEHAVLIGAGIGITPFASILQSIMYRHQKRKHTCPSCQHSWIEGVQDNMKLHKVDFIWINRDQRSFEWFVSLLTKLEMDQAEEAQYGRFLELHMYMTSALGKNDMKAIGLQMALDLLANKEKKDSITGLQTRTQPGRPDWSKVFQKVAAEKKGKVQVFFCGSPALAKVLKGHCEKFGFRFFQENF

SMILES | composite z-score [1] | z-score [2] | z-score [3] | z-score [4] | z-score [5] | composite z-score [6] | composite z-score [7] | composite z-score (Torsin-1A (Homo sapiens) [8]) | composite z-score (Torsin-1A (Homo sapiens) [9]) | composite z-score [10] | z-score [11] | composite z-score [12] | z-score [13] | z-score [14] | z-score [15] | z-score [16] | z-score [17] | z-score [18] | z-score [19] | z-score [20]
COc1ccc([Si](C)(C)[C@H]2[C@H](CC(=O)N3CCC[C@H]3CO)O[C@@]3(C(=O)N(Cc4ccc(N5CCOC5=O)cc4)c4ccccc43)[C@@H]2C)cc1 | 0.434 | -2.09 (inactive) | 0.11 (inactive) | 0.702 (inactive) | -0.101 (inactive) | -0.0564 | 0.235 | 0.702 | 0.64 | 2.05 | 0.397 (inactive) | 0.298 | 9.5 (active) | 1.8 (inactive) | 0.088 (inactive) | 0.746 (inactive) | 0.0491 | 1.94 (inactive) | -0.0662 (inactive) | 3.78
CCCCC(=C=CC[C@H](O)c1ccc(OCCO)cc1)CCO | -0.0188 | -1.08 (inactive) | 0.489 (inactive) | 2.57 (inactive) | 0.0098 (inactive) | -0.209 | -0.0451 | 0.678 | 1.58 | 0.011 | -0.495 (inactive) | -0.0967 | 12.9 (active) | 1.77 (inactive) | 1.06 (inactive) | 0.627 (inactive) | -0.517 | -0.649 (inactive) | -0.798 (inactive) | -2.06
C=C(COC)/C(=C/C[C@H](OC(=O)c1ccncc1)c1ccccc1OCCO)c1cc(C(=O)OC)ccc1OC | 0.163 | -2.17 (inactive) | 0.492 (inactive) | 11.9 (active) | 2.47 (inactive) | -0.275 | -0.0136 | 1.19 | 0.664 | 1.71 | -0.604 (inactive) | 0.307 | 14 (active) | 2.43 (inactive) | 2.72 (inactive) | 0.773 (inactive) | 0.0976 | -1.21 (inactive) | 0.0788 (inactive) | -1.62
C=CC[C@@H](OC(=O)Nc1ccc(SC)cc1)c1ccc(O)c(F)c1 | 0.175 | -0.77 (inactive) | -1.57 (inactive) | 9.49 (active) | 3.13 (inactive) | -0.192 | -0.0468 | 0.26 | 0.163 | 1.87 | 0.959 (inactive) | -0.0573 | 24.1 (active) | 6.56 (inactive) | 1.9 (inactive) | 1.04 (inactive) | 0.42 | -5.77 (inactive) | -2.85 (inactive) | -3.25
CC(=O)NCCCC[C@@H]1NC(=O)[C@@H]2C[C@H](C(=O)NCCCCCN)[C@H](c3ccc(O)cc3)N2C1=O | 0.66 | -0.224 (inactive) | 0.268 (inactive) | 0.285 (inactive) | -0.389 (inactive) | 0.977 | 0.221 | 1.14 | 1.54 | 1.52 | 2.04 (inactive) | 0.482 | 1.46 (inactive) | 0.374 (inactive) | 0.45 (inactive) | 0.301 (inactive) | 0.856 | 1.93 (inactive) | 0.0542 (inactive) | 2.86
COC(=O)[C@@]1(Cc2ccc(OC)cc2)[C@H]2c3cc(C(=O)N(C)C)n(Cc4ccc(C)o4)c3C[C@H]2CN1C(=O)c1ccccc1 | 0.331 | -1.93 (inactive) | 1.15 (inactive) | -0.568 (inactive) | -0.46 (inactive) | 0.57 | 0.112 | -0.0657 | 0.567 | -0.797 | -0.155 (inactive) | 0.346 | 4.12 (inactive) | 0.057 (inactive) | 1.3 (inactive) | 0.594 (inactive) | 1.5 | -0.351 (inactive) | -0.0809 (inactive) | -3.41
C=CCNC(=O)[C@H]1[C@@H]2C(=O)O[C@@H](c3ccccc3)[C@@H](c3ccccc3)N2[C@@H](c2ccccc2OCCO)[C@]12C(=O)N(C(=O)OCCOC)c1ccc(C#CC3(O)CCCCCC3)cc12 | 0.358 | -5.57 (inactive) | -0.717 (inactive) | -0.258 (inactive) | 0.347 (inactive) | -0.139 | 0.0566 | 0.216 | 0.647 | 1.57 | 1.49 (inactive) | 0.25 | 1.58 (inactive) | 0.166 (inactive) | -0.236 (inactive) | -1.57 (inactive) | 2.01 | 1.52 (inactive) | 1.07 (inactive) | 0.729
CCCCCN1CC=CC23O[C@@H]4C=CCCOC(=O)C4[C@H]2C(=O)N(CCCCCCO)[C@@H]3C1=O (stereo not given in full) | -0.296 | -0.181 (inactive) | -0.00872 (inactive) | -1.03 (inactive) | -0.215 (inactive) | -0.943 | -0.263 | 1.13 | 2.1 | 0.0725 | 0.457 (inactive) | -0.324 | 1.07 (inactive) | 0.705 (inactive) | 1.01 (inactive) | 0.407 (inactive) | 1.59 | 1.27 (inactive) | -0.0418 (inactive) | 2.08
